# Results taken from the supplement of paper PMC4466140.
# Biological target: AgAbp1
# Experiment: SPOT peptide array binding signal intensity (averaged, normalized) (arbitrary units (background-subtracted, floor 0; scale differs between SH3 domains)); higher = stronger binding of the SH3 domain to the peptide
# Protocol: (§1)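 GST-tagged SH3 domains from S. cerevisiae (Sc), A. gossypii (Ag), C. albicans (Ca) and S. pombe (Sp) were incubated at 10 ug/ml overnight at 4 C on cellulose SPOT membranes carrying 292 synthetic 15-mer peptides mined from the S. cerevisiae proteome (cysteines replaced by serines). Binding was detected with anti-GST antibody, HRP secondary and chemiluminescence, quantified with Genespotter, and reported as normalized spot intensities averaged over biological replicates.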
row,Binder,SPOT peptide array binding signal intensity
1,LLIRWLILMPLVGSR,19.5

# Biological target: AgBbc1
# Experiment: as above
# Protocol: as §1
row,Binder,SPOT peptide array binding signal intensity
1,LLIRWLILMPLVGSR,29.5

# Biological target: AgBem1-D1
# Experiment: as above
# Protocol: as §1
row,Binder,SPOT peptide array binding signal intensity
1,LLIRWLILMPLVGSR,284

# Biological target: AgBzz1-D1
# Experiment: as above
# Protocol: as §1
row,Binder,SPOT peptide array binding signal intensity
1,LLIRWLILMPLVGSR,39

# Biological target: AgBzz1-D2
# Experiment: as above
# Protocol: as §1
row,Binder,SPOT peptide array binding signal intensity
1,LLIRWLILMPLVGSR,62

# Biological target: AgCyk3
# Experiment: as above
# Protocol: as §1
row,Binder,SPOT peptide array binding signal intensity
1,LLIRWLILMPLVGSR,24.5

# Biological target: AgFus1
# Experiment: as above
# Protocol: as §1
row,Binder,SPOT peptide array binding signal intensity
1,LLIRWLILMPLVGSR,3190

# Biological target: AgHof1
# Experiment: as above
# Protocol: as §1
row,Binder,SPOT peptide array binding signal intensity
1,LLIRWLILMPLVGSR,53

# Biological target: AgHse1
# Experiment: as above
# Protocol: as §1
row,Binder,SPOT peptide array binding signal intensity
1,LLIRWLILMPLVGSR,2550

# Biological target: AgLsb1
# Experiment: as above
# Protocol: as §1
row,Binder,SPOT peptide array binding signal intensity
1,LLIRWLILMPLVGSR,2.5

# Biological target: AgLsb4
# Experiment: as above
# Protocol: as §1
row,Binder,SPOT peptide array binding signal intensity
1,LLIRWLILMPLVGSR,1800

# Biological target: AgMyo5
# Experiment: as above
# Protocol: as §1
row,Binder,SPOT peptide array binding signal intensity
1,LLIRWLILMPLVGSR,4.5

# Biological target: AgNbp2
# Experiment: as above
# Protocol: as §1
row,Binder,SPOT peptide array binding signal intensity
1,LLIRWLILMPLVGSR,722

# Biological target: AgRvs167
# Experiment: as above
# Protocol: as §1
row,Binder,SPOT peptide array binding signal intensity
1,LLIRWLILMPLVGSR,26.5

# Biological target: AgSho1
# Experiment: as above
# Protocol: as §1
row,Binder,SPOT peptide array binding signal intensity
1,LLIRWLILMPLVGSR,1270

# Biological target: AgSla1-D1-D2
# Experiment: as above
# Protocol: as §1
row,Binder,SPOT peptide array binding signal intensity
1,LLIRWLILMPLVGSR,41

# Biological target: AgSla1-D3
# Experiment: as above
# Protocol: as §1
row,Binder,SPOT peptide array binding signal intensity
1,LLIRWLILMPLVGSR,5

# Biological target: CaAbp1-D1
# Experiment: as above
# Protocol: as §1
row,Binder,SPOT peptide array binding signal intensity
1,LLIRWLILMPLVGSR,334

# Biological target: CaAbp1-D2
# Experiment: as above
# Protocol: as §1
row,Binder,SPOT peptide array binding signal intensity
1,LLIRWLILMPLVGSR,321

# Biological target: CaBbc1
# Experiment: as above
# Protocol: as §1
row,Binder,SPOT peptide array binding signal intensity
1,LLIRWLILMPLVGSR,68

# Biological target: CaBem1-D1
# Experiment: as above
# Protocol: as §1
row,Binder,SPOT peptide array binding signal intensity
1,LLIRWLILMPLVGSR,125

# Biological target: CaBzz1-D1
# Experiment: as above
# Protocol: as §1
row,Binder,SPOT peptide array binding signal intensity
1,LLIRWLILMPLVGSR,222

# Biological target: CaBzz1-D2
# Experiment: as above
# Protocol: as §1
row,Binder,SPOT peptide array binding signal intensity
1,LLIRWLILMPLVGSR,109

# Biological target: CaCyk3
# Experiment: as above
# Protocol: as §1
row,Binder,SPOT peptide array binding signal intensity
1,LLIRWLILMPLVGSR,48

# Biological target: CaFus1
# Experiment: as above
# Protocol: as §1
row,Binder,SPOT peptide array binding signal intensity
1,LLIRWLILMPLVGSR,5090

# Biological target: CaHof1
# Experiment: as above
# Protocol: as §1
row,Binder,SPOT peptide array binding signal intensity
1,LLIRWLILMPLVGSR,1.25

# Biological target: CaHse1
# Experiment: as above
# Protocol: as §1
row,Binder,SPOT peptide array binding signal intensity
1,LLIRWLILMPLVGSR,875

# Biological target: CaLsb1
# Experiment: as above
# Protocol: as §1
row,Binder,SPOT peptide array binding signal intensity
1,LLIRWLILMPLVGSR,26.5

# Biological target: CaLsb4
# Experiment: as above
# Protocol: as §1
row,Binder,SPOT peptide array binding signal intensity
1,LLIRWLILMPLVGSR,191

# Biological target: CaMyo5
# Experiment: as above
# Protocol: as §1
row,Binder,SPOT peptide array binding signal intensity
1,LLIRWLILMPLVGSR,40

# Biological target: CaNbp2
# Experiment: as above
# Protocol: as §1
row,Binder,SPOT peptide array binding signal intensity
1,LLIRWLILMPLVGSR,1390

# Biological target: CaRvs167
# Experiment: as above
# Protocol: as §1
row,Binder,SPOT peptide array binding signal intensity
1,LLIRWLILMPLVGSR,524

# Biological target: CaRvs167-3
# Experiment: as above
# Protocol: as §1
row,Binder,SPOT peptide array binding signal intensity
1,LLIRWLILMPLVGSR,780

# Biological target: CaSho1
# Experiment: as above
# Protocol: as §1
row,Binder,SPOT peptide array binding signal intensity
1,LLIRWLILMPLVGSR,3580

# Biological target: CaSla1-D1-D2
# Experiment: as above
# Protocol: as §1
row,Binder,SPOT peptide array binding signal intensity
1,LLIRWLILMPLVGSR,30

# Biological target: CaSla1-D3
# Experiment: as above
# Protocol: as §1
row,Binder,SPOT peptide array binding signal intensity
1,LLIRWLILMPLVGSR,397

# Biological target: ScAbp1
# Experiment: as above
# Protocol: as §1
row,Binder,SPOT peptide array binding signal intensity
1,LLIRWLILMPLVGSR,35

# Biological target: ScBbc1
# Experiment: as above
# Protocol: as §1
row,Binder,SPOT peptide array binding signal intensity
1,LLIRWLILMPLVGSR,1.5

# Biological target: ScBem1-D1
# Experiment: as above
# Protocol: as §1
row,Binder,SPOT peptide array binding signal intensity
1,LLIRWLILMPLVGSR,60

# Biological target: ScBzz1-D1
# Experiment: as above
# Protocol: as §1
row,Binder,SPOT peptide array binding signal intensity
1,LLIRWLILMPLVGSR,37

# Biological target: ScBzz1-D2
# Experiment: as above
# Protocol: as §1
row,Binder,SPOT peptide array binding signal intensity
1,LLIRWLILMPLVGSR,240

# Biological target: ScCyk3
# Experiment: as above
# Protocol: as §1
row,Binder,SPOT peptide array binding signal intensity
1,LLIRWLILMPLVGSR,122

# Biological target: ScFus1
# Experiment: as above
# Protocol: as §1
row,Binder,SPOT peptide array binding signal intensity
1,LLIRWLILMPLVGSR,3690

# Biological target: ScHof1
# Experiment: as above
# Protocol: as §1
row,Binder,SPOT peptide array binding signal intensity
1,LLIRWLILMPLVGSR,0.25

# Biological target: ScHse1
# Experiment: as above
# Protocol: as §1
row,Binder,SPOT peptide array binding signal intensity
1,LLIRWLILMPLVGSR,2940

# Biological target: ScLsb1
# Experiment: as above
# Protocol: as §1
row,Binder,SPOT peptide array binding signal intensity
1,LLIRWLILMPLVGSR,11

# Biological target: ScLsb2
# Experiment: as above
# Protocol: as §1
row,Binder,SPOT peptide array binding signal intensity
1,LLIRWLILMPLVGSR,33

# Biological target: ScLsb3
# Experiment: as above
# Protocol: as §1
row,Binder,SPOT peptide array binding signal intensity
1,LLIRWLILMPLVGSR,850

# Biological target: ScLsb4
# Experiment: as above
# Protocol: as §1
row,Binder,SPOT peptide array binding signal intensity
1,LLIRWLILMPLVGSR,150

# Biological target: ScMyo3
# Experiment: as above
# Protocol: as §1
row,Binder,SPOT peptide array binding signal intensity
1,LLIRWLILMPLVGSR,5

# Biological target: ScMyo5
# Experiment: as above
# Protocol: as §1
row,Binder,SPOT peptide array binding signal intensity
1,LLIRWLILMPLVGSR,7

# Biological target: ScNbp2
# Experiment: as above
# Protocol: as §1
row,Binder,SPOT peptide array binding signal intensity
1,LLIRWLILMPLVGSR,566

# Biological target: ScPex13
# Experiment: as above
# Protocol: as §1
row,Binder,SPOT peptide array binding signal intensity
1,LLIRWLILMPLVGSR,65.2

# Biological target: ScRvs167
# Experiment: as above
# Protocol: as §1
row,Binder,SPOT peptide array binding signal intensity
1,LLIRWLILMPLVGSR,19.3

# Biological target: ScSho1
# Experiment: as above
# Protocol: as §1
row,Binder,SPOT peptide array binding signal intensity
1,LLIRWLILMPLVGSR,2890

# Biological target: ScSla1-D1-D2
# Experiment: as above
# Protocol: as §1
row,Binder,SPOT peptide array binding signal intensity
1,LLIRWLILMPLVGSR,23

# Biological target: ScSla1-D3
# Experiment: as above
# Protocol: as §1
row,Binder,SPOT peptide array binding signal intensity
1,LLIRWLILMPLVGSR,132

# Biological target: SpAbp1-D1
# Experiment: as above
# Protocol: as §1
row,Binder,SPOT peptide array binding signal intensity
1,LLIRWLILMPLVGSR,248

# Biological target: SpBbc1
# Experiment: as above
# Protocol: as §1
row,Binder,SPOT peptide array binding signal intensity
1,LLIRWLILMPLVGSR,22.8

# Biological target: SpBzz1-D1
# Experiment: as above
# Protocol: as §1
row,Binder,SPOT peptide array binding signal intensity
1,LLIRWLILMPLVGSR,300
